Results on 9 compounds are retold here after PubChem BioAssay (NCI).

The nature of assay [1]: NCI Yeast Anticancer Drug Screen. Data for the rad50 strain (AID 155).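 Note: 0% = growth of vehicle-only cultures of the same strain.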 To be noted: S. cerevisiae rad50 strain growth inhibition, hits give high values. In short, it runs like this:
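Genetically altered yeast (DNA repair pathway); compound treatment; growth inhibition vs vehicle ctrl.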

Assay [2] in a line: NCI Yeast Anticancer Drug Screen. Data for the mec2-1 strain (AID 157). The settings on record: S. cerevisiae mec2-1 strain, hits give high values. The procedure, abridged:
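Test agents were screened against the mec2-1 yeast strain, with defined DNA repair or cell cycle alteration. Growth was scored as inhibition against vehicle-only controls.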

Assay [3] can be described thus: NCI Yeast Anticancer Drug Screen. Data for the sgs1 mgt1 strain (AID 161).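 Note: 0% = growth of cultures given vehicle only.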 To be noted: S. cerevisiae sgs1 mgt1 strain, hits give high values. In short, it runs like this: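 Genetically altered yeast, compound exposure, growth inhibition relative to vehicle.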
A short description of assay [4]: NCI Yeast Anticancer Drug Screen. Data for the cln2 rad14 strain (AID 165).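 Note: 0% = growth equal to vehicle treated cultures.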 The settings on record: S. cerevisiae cln2 rad14 strain, hits give high values. In short, it runs like this: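 Growth of compound-exposed yeast (cln2 rad14 genotype) measured and expressed as inhibition relative to vehicle.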
Assay [5] can be described thus: NCI Yeast Anticancer Drug Screen. Data for the bub3 strain (AID 167). The settings on record: S. cerevisiae bub3 mutant strain, hits give high values. In short, it runs like this: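 Yeast carrying a defined mutation is treated with each compound, and growth is compared with that of vehicle-exposed cells to give inhibition.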
Assay [6] is described as follows: NCI Yeast Anticancer Drug Screen. Data for the mlh1 rad18 strain (AID 175). The settings on record: S. cerevisiae mlh1 rad18 strain growth inhibition, hits give high values. In short, it runs like this: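 In this whole-cell yeast screen, a strain with altered DNA damage repair is challenged with compound, and its growth is measured against matched vehicle-treated controls.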

The mark [7] stands for this setting: at 5.0 µM (retest, dose inferred, filed as 0.5).
Setting [8] is: at 50.0 µM (retest, dose inferred, filed as 5.0).

Molecules are shown by their SMILES. Compounds without any hit were thinned out: in the full panel of roughly 79,000, 15% have a hit. Values without a mark were called inactive. The source made the active and inactive calls. Cut-off read from the data, not from the text of the source: active = growth inhibition above about 70%; inactive = the rest.

On to `O=C1C(c2ccc([N+](=O)[O-])cc2)=C(Cl)C(=O)c2c(O)cccc21`, for which the growth inhibition in assay [1] (setting [7]) is -30%; in assay [1] (setting [8]) it was -22%; in assay [1] (at 50.0 µM) it was 71.2% (active); in assay [2] (setting [7]), -3%; in assay [2] (setting [8]), -9%; in assay [2] (at 50.0 µM), 45.1%. In addition, the growth inhibition in assay [3] (setting [7]) was 0%; in assay [3] (setting [8]) it was -19%; in assay [3] (at 50.0 µM), 27.8%; in assay [4] (setting [7]) it was 8%; in assay [4] (setting [8]), 0%; in assay [4] (at 50.0 µM), 1%. The growth inhibition in assay [5] (setting [7]) was 3%; in assay [5] (setting [8]), -37%; in assay [5] (at 50.0 µM) it was 69.2%; in assay [6] (setting [7]), -14%; in assay [6] (setting [8]) it was 0%; in assay [6] (at 50.0 µM), 45.4%.

With `N#Cc1c(Cl)nsc1-c1ccc([N+](=O)[O-])cc1`, the growth inhibition in assay [1] (setting [7]) is -6%; in assay [1] (setting [8]), 35%; in assay [1] (at 50.0 µM), 91.2% (active); in assay [2] (setting [7]) it was 7%; in assay [2] (setting [8]), 65%; in assay [2] (at 50.0 µM) it was 93% (active). Besides, the growth inhibition was 1% in assay [3] (setting [7]); 33% in assay [3] (setting [8]); 91.1% (active) in assay [3] (at 50.0 µM); 27% in assay [4] (setting [7]); 59% in assay [4] (setting [8]); 88.8% (active) in assay [4] (at 50.0 µM). Further, the growth inhibition in assay [5] (setting [7]) is -6%; in assay [5] (setting [8]), 80% (active); in assay [5] (at 50.0 µM), 92.3% (active); in assay [6] (setting [7]), 7%; in assay [6] (setting [8]) it was 87% (active); in assay [6] (at 50.0 µM) it was 84.6% (active).

As to `O=C(/C=C/c1ccc([N+](=O)[O-])o1)N1CCN(Cc2ccccc2)CC1`, the growth inhibition was 38% in assay [1] (setting [7]); 78% (active) in assay [1] (setting [8]); 75.1% (active) in assay [1] (at 50.0 µM); 33% in assay [2] (setting [7]); 75% (active) in assay [2] (setting [8]); 60% in assay [2] (at 50.0 µM). For the same compound, the growth inhibition was 55% in assay [3] (setting [7]); 92% (active) in assay [3] (setting [8]); 74% (active) in assay [3] (at 50.0 µM); 35% in assay [4] (setting [7]); 60% in assay [4] (setting [8]); 38.8% in assay [4] (at 50.0 µM). Also, the growth inhibition in assay [5] (setting [7]) is 43%; in assay [5] (setting [8]), 75% (active); in assay [5] (at 50.0 µM) it was 62%; in assay [6] (setting [7]), 52%; in assay [6] (setting [8]) it was 91% (active); in assay [6] (at 50.0 µM), 58.6%.

As to `Cc1cc2c(c(C(N)=O)c1C)-c1cccc(F)c1C2=O`, the growth inhibition in assay [1] (setting [7]) was 4%; in assay [1] (setting [8]), 47%; in assay [1] (at 50.0 µM), 77.4% (active); in assay [2] (setting [7]) it was 4%; in assay [2] (setting [8]) it was 20%; in assay [2] (at 50.0 µM), 7.15%. The growth inhibition in assay [3] (setting [7]) was 20%; in assay [3] (setting [8]) it was 20%; in assay [3] (at 50.0 µM), 37.6%; in assay [4] (setting [7]) it was -1%; in assay [4] (setting [8]), 14%; in assay [4] (at 50.0 µM), 75.5% (active). Further, the growth inhibition in assay [5] (setting [7]) was 2%; in assay [5] (setting [8]), 32%; in assay [5] (at 50.0 µM), 16%; in assay [6] (setting [7]), 1%; in assay [6] (setting [8]), 32%; in assay [6] (at 50.0 µM), 90.5% (active).

`CS(=O)(=O)OC1C(O)C(n2cnc3c(N)ncnc32)C(O)C(OS(C)(=O)=O)C1OS(C)(=O)=O` (configuration not stated): the growth inhibition is 0% in assay [1] (setting [7]); -2% in assay [1] (setting [8]); 0.05% in assay [1] (at 50.0 µM); 1% in assay [2] (setting [7]); -3% in assay [2] (setting [8]); 57.5% in assay [2] (at 50.0 µM). In addition, the growth inhibition is -2% in assay [3] (setting [7]); -1% in assay [3] (setting [8]); 3.8% in assay [3] (at 50.0 µM); -1% in assay [4] (setting [7]); 0% in assay [4] (setting [8]); -7.9% in assay [4] (at 50.0 µM). Moreover, the growth inhibition in assay [5] (setting [7]) is -1%; in assay [5] (setting [8]), -2%; in assay [5] (at 50.0 µM), 40%; in assay [6] (setting [7]), -1%; in assay [6] (setting [8]) it was -1%; in assay [6] (at 50.0 µM), 18.4%.

In the case of `CC12CCCCC1CCC(Br)C2=O` (configuration not stated), the growth inhibition in assay [1] (setting [7]) was -115%; in assay [1] (setting [8]), -2%; in assay [1] (at 50.0 µM) it was 59%; in assay [2] (setting [7]), -40%; in assay [2] (setting [8]), -18%; in assay [2] (at 50.0 µM) it was 41.5%. For the same compound, the growth inhibition was -51% in assay [3] (setting [7]); 22% in assay [3] (setting [8]); 70.2% (active) in assay [3] (at 50.0 µM); -50% in assay [4] (setting [7]); -35% in assay [4] (setting [8]); -17.7% in assay [4] (at 50.0 µM). The growth inhibition in assay [5] (setting [7]) is -57%; in assay [5] (setting [8]) it was -34%; in assay [5] (at 50.0 µM), 13.1%; in assay [6] (setting [7]) it was -128%; in assay [6] (setting [8]), -55%; in assay [6] (at 50.0 µM), 61.6%.

On to `[O-][n+]1c(-c2ccccc2)c(Cl)c(-c2ccccc2)n1O`, for which the growth inhibition is 4% in assay [1] (setting [7]); 75% (active) in assay [1] (setting [8]); 86.3% (active) in assay [1] (at 50.0 µM); 0% in assay [2] (setting [7]); 94% (active) in assay [2] (setting [8]); 97% (active) in assay [2] (at 50.0 µM). In addition, the growth inhibition is 4% in assay [3] (setting [7]); 92% (active) in assay [3] (setting [8]); 97.6% (active) in assay [3] (at 50.0 µM); 0% in assay [4] (setting [7]); 53% in assay [4] (setting [8]); 92.7% (active) in assay [4] (at 50.0 µM). Further, the growth inhibition in assay [5] (setting [7]) was 8%; in assay [5] (setting [8]), 96% (active); in assay [5] (at 50.0 µM), 97.8% (active); in assay [6] (setting [7]), 4%; in assay [6] (setting [8]), 95% (active); in assay [6] (at 50.0 µM), 97.5% (active).

For `CN1C(OCc2ccccc2)c2c(ccc3c2OCO3)C2C=Cc3cc4c(cc3C21)OCO4` (configuration not stated), the growth inhibition is 47% in assay [1] (setting [7]); 99% (active) in assay [1] (setting [8]); 92.8% (active) in assay [1] (at 50.0 µM); 39% in assay [2] (setting [7]); 99% (active) in assay [2] (setting [8]); 93.2% (active) in assay [2] (at 50.0 µM). The growth inhibition in assay [3] (setting [7]) is 96% (active); in assay [3] (setting [8]) it was 100% (active); in assay [3] (at 50.0 µM), 93% (active); in assay [4] (setting [7]), 89% (active); in assay [4] (setting [8]) it was 98% (active); in assay [4] (at 50.0 µM) it was 92.7% (active). The growth inhibition is 93% (active) in assay [5] (setting [7]); 99% (active) in assay [5] (setting [8]); 91.8% (active) in assay [5] (at 50.0 µM); 96% (active) in assay [6] (setting [7]); 99% (active) in assay [6] (setting [8]); 91.1% (active) in assay [6] (at 50.0 µM).

As for `COc1c2c(cc3c1c(=O)c1ccccc1n3C)OCO2`, the growth inhibition is -12% in assay [1] (setting [7]); 26% in assay [1] (setting [8]); 61.5% in assay [1] (at 50.0 µM); -4% in assay [2] (setting [7]); 1% in assay [2] (setting [8]); 33.9% in assay [2] (at 50.0 µM). Besides, the growth inhibition was -5% in assay [3] (setting [7]); 14% in assay [3] (setting [8]); 40.5% in assay [3] (at 50.0 µM); 18% in assay [4] (setting [7]); 5% in assay [4] (setting [8]); -45.8% in assay [4] (at 50.0 µM). Moreover, the growth inhibition in assay [5] (setting [7]) was 2%; in assay [5] (setting [8]), 0%; in assay [5] (at 50.0 µM), 25.4%; in assay [6] (setting [7]), -29%; in assay [6] (setting [8]) it was 22%; in assay [6] (at 50.0 µM) it was 62.8%.
